This is part of a sample that, as a whole, favours compounds with a hit. Of some 79,000 tested, about 15% had one in any assay. Cut-off read from the data, not from the text of the source: active = growth inhibition above about 70%; inactive = the rest.
How the values were obtained:
[1] = NCI Yeast Anticancer Drug Screen. Data for the rad50 strain (AID 155);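 note: 0% = growth of vehicle-only cultures of the same strain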; conditions: S. cerevisiae rad50 strain growth inhibition; at 50.0 µM; active compounds read high
How it was run: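 Vehicle-treated cultures provide the reference for the growth inhibition reported for compound-exposed, repair-deficient yeast.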

[2] = NCI Yeast Anticancer Drug Screen. Data for the mec2-1 strain (AID 157); conditions: S. cerevisiae mec2-1 strain, at 50.0 µM, active compounds read high
How it was run: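 mec2-1 yeast strain, carrying an alteration in DNA damage repair or cell cycle control, was exposed to compounds; growth inhibition was measured relative to vehicle-treated controls.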

[3] = NCI Yeast Anticancer Drug Screen. Data for the sgs1 mgt1 strain (AID 161);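 note: 0% = growth of cultures given vehicle only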; conditions: S. cerevisiae sgs1 mgt1 strain, at 50.0 µM, active compounds read high
How it was run: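 Growth of a repair-deficient yeast mutant was monitored after compound treatment and expressed as inhibition relative to vehicle-treated cultures.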

[4] = NCI Yeast Anticancer Drug Screen. Data for the cln2 rad14 strain (AID 165);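 note: 0% = growth equal to vehicle treated cultures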; conditions: S. cerevisiae cln2 rad14 strain, at 50.0 µM, active compounds read high
How it was run: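 Yeast carrying cln2 and rad14 alterations (cell cycle control and DNA damage repair) were exposed to compounds. Growth inhibition was measured against vehicle-treated controls.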

[5] = NCI Yeast Anticancer Drug Screen. Data for the bub3 strain (AID 167); conditions: S. cerevisiae bub3 mutant strain, at 50.0 µM, active compounds read high
How it was run: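 Mutant yeast screening strain plus compound; vehicle-treated cultures serve as the 0% inhibition reference.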

[6] = NCI Yeast Anticancer Drug Screen. Data for the mlh1 rad18 strain (AID 175); conditions: S. cerevisiae mlh1 rad18 strain growth inhibition; at 50.0 µM; active compounds read high
How it was run: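 Growth inhibition of the yeast strain was measured after compound exposure and expressed relative to vehicle-treated controls. The strain carries defined defects in DNA damage repair.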

Measured: growth inhibition

CN(C)S(=O)(=O)c1ccc(NC(=O)OC2CCCC2)cc1
inactive: [1] 12.9% | [2] 3.7% | [3] 6.8% | [4] 33.2% | [5] 24.6% | [6] 0.35%

COc1ccc2ccccc2c1NC(C)=O
inactive: [1] 0.2% | [2] 5.95% | [3] -0.7% | [4] -21.8% | [5] -1.6% | [6] -10.5%

CN(C)c1ccc(C2NC(c3ccccc3)c3c(ccc4ccccc34)O2)cc1 (stereo not drawn)
inactive: [1] 8.5% | [2] 2.45% | [3] -12.7% | [4] -22.8% | [5] 2.5% | [6] 0.95%

CN(C)CCCNc1ccc2ncn3c4ccc(O)cc4c(=O)c1c23
inactive: [1] -4.45% | [2] -3.9% | [3] -14.3% | [4] -15.3% | [5] 0.5% | [6] 7.9%

Cc1cc(O)c(/C=N/C(=O)NN)c(=O)o1
inactive: [1] -40.6% | [2] -11.1% | [3] -20.1% | [4] -22.4% | [5] -22.5% | [6] -42.5%

OC(CSCc1ccccc1)c1ccccc1 (stereo not drawn)
inactive: [1] -17.8% | [2] 2.45% | [3] -7.95% | [4] -43% | [5] -2.2% | [6] 3.1%

CC(=O)NCCSC(=O)CCCCCCCCC(=O)SCCNC(C)=O
inactive: [1] 11.8% | [2] -0.25% | [3] 27.2% | [4] 22.1% | [5] 6.55% | [6] 6.5%

Nc1cccc(C(F)(F)F)c1
inactive: [1] -20.8% | [2] 0.25% | [3] -16.3% | [4] -58.5% | [5] 18.4% | [6] -0.05%

Cc1ccc(CN(C)C)c(C(O)c2ccccc2)c1 (stereo not drawn)
inactive: [1] 14.9% | [2] -0.75% | [3] -0.1% | [4] 11.1% | [5] 6.6% | [6] -2.45%

Cc1ccc(N=Nc2c(O)c3ccccc3[nH]c2=O)c(S(=O)(=O)N(C)C)c1
inactive: [1] 29.7% | [2] -24.2% | [3] -24.9% | [4] 29.6% | [5] -27.2% | [6] -17.5%

[N-]=[N+]=NC1(Cc2ccccc2)C(=O)c2cccc3c2N(CCC3)C1=O (stereo not drawn)
inactive: [1] 4.25% | [2] 8.55% | [3] -0.65% | [4] 16.2% | [5] 25.7% | [6] -11.2%

Clc1ccc2c(c1)CCc1cccnc1C2=C1CCNCC1
inactive: [1] 8.55% | [2] -4.5% | [3] -20.6% | [4] 16.1% | [5] 0.4% | [6] -15.1%

N#CC(NC12CC3CC(CC(C3)C1)C2)c1ccc2c(c1)OCO2 (stereo not drawn)
inactive: [1] -14.9% | [2] -5.6% | [3] -20.9% | [4] -17.1% | [5] -47.8% | [6] -44.4%

Cn1nc(-c2ccccc2)c(C(=O)/C=C/c2ccc(Cl)cc2)c(N2CCCCC2)c1=O
inactive: [1] -30.9% | [2] -21.9% | [3] -36.2% | [4] 1.75% | [5] -22.9% | [6] -22.2%

CS(=O)CC(Nc1ccccc1)c1ccccc1 (stereo not drawn)
inactive: [1] -3.75% | [2] -12.8% | [3] -10.6% | [4] 2% | [5] -25.6% | [6] -3.45%

O=C1OC(C(O)CO)C(C(O)CO)OC1=O (stereo not drawn)
inactive: [1] -9.3% | [2] -15.6% | [3] -39.5% | [4] -7.35% | [5] -12.3% | [6] 1.6%

NC1=NN(c2ccccc2)C(=O)C1/C(=N\NC(=O)c1cc2ccccc2cc1O)C(=O)Nc1ccc(Cl)cc1 (stereo not drawn)
inactive: [1] 40.5% | [2] 21.9% | [3] -7.4% | [4] 24.8% | [5] 22.8% | [6] 49.5%

c1ccc(CCc2nccc3ccccc23)cc1
inactive: [1] 8.55% | [2] -0.55% | [3] -5.6% | [4] -0.9% | [5] 13.9% | [6] 1.1%

CC(O)CCC(O)CCCO (stereo not drawn)
inactive: [1] 7.8% | [2] -10.7% | [3] 8.4% | [4] -17.1% | [5] 4.65% | [6] -11.7%

CCN(CC)CCNC(=O)Nc1ccc(OC)cc1
inactive: [1] 2.15% | [2] 24% | [3] 13.8% | [4] -0.05% | [5] 32.8% | [6] 7.65%

CCCC1OCC(CC)([N+](=O)[O-])CO1 (stereo not drawn)
inactive: [1] 19.6% | [2] 15.7% | [3] 18.1% | [4] 9.3% | [5] -0.85% | [6] -5.7%

Nc1ccn(C2CC3OCC3O2)c(=O)n1 (stereo not drawn)
inactive: [1] -13.2% | [2] 24.9% | [3] -1.25% | [4] -5.7% | [5] 0.95% | [6] 0.65%

O=C(N/N=C/c1ccccc1F)c1ccncc1
inactive: [1] 1.1% | [2] 5% | [3] -0.95% | [4] -24.4% | [5] -7.65% | [6] 23.9%

C=C(C)COc1ccc(C)cc1Br
inactive: [1] -4.05% | [2] -4.05% | [3] 0% | [4] -51.8% | [5] 7.1% | [6] -13%

C[N+](C)(C)C12CCCCCC1SC2 (stereo not drawn)
inactive: [1] 15.6% | [2] 6.7% | [3] 9.55% | [4] -26.6% | [5] -16.1% | [6] 5.1%

O=C(/C=C/c1c[nH]c2ccccc12)c1ccccc1[N+](=O)[O-]
inactive: [1] 5.45% | [2] 9.75% | [3] 7.55% | [4] -7.7% | [5] 7.6% | [6] -7%

N#CCCSC(=S)C1CCCCC1=N (stereo not drawn)
inactive: [1] -5.3% | [2] 0.8% | [3] 12.8% | [4] -112% | [5] -24.9% | [6] -2.25%

CCCOC(=O)c1cc(C(=CCC[C@H]2CC[C@@]3(C)[C@@H](CC[C@@H]4[C@@H]3CC[C@]3(C)[C@@H](C(C)CCCC(C)C)CC[C@@H]43)C2)c2cc(Cl)c(O)c(C(=O)OCCC)c2)cc(Cl)c1O (stereo partly drawn)
inactive: [1] 8.7% | [2] -9.05% | [3] -0.55% | [4] 5.65% | [5] -4.05% | [6] -45%

O=C1c2ccccc2C2(O)Nc3c(ccc4ccccc34)C12O (stereo not drawn)
inactive: [1] 2% | [2] -3.3% | [3] 10.6% | [4] -3.8% | [5] -16.9% | [6] 15.4%

CCOC(=O)C(C)C(=O)OCC
inactive: [1] 51.2% | [2] -17.9% | [3] 2.55% | [4] -3.6% | [5] 2.3% | [6] 34.5%

COc1ccc2c(c1)CCCN2C(N)=Nc1ccc([N+](=O)[O-])cc1
inactive: [1] -4.2% | [2] -4.4% | [3] -1.45% | [4] -55.8% | [5] -1.95% | [6] -7.7%

Cc1cc(-n2nnc(C(=O)O)c2-c2ccccc2)c2ccc(Cl)cc2n1
inactive: [1] -19.1% | [2] -4.35% | [3] -12.1% | [4] -35% | [5] -8.9% | [6] 4.1%

OC1c2cc(Br)ccc2-c2c(F)cc(Br)cc21 (stereo not drawn)
inactive: [1] 4.9% | [2] -6.75% | [3] -5.3% | [4] 4.65% | [5] 1.9% | [6] -10.9%

CC1(C)CC(C(N)=O)C(C)(C)N1O (stereo not drawn)
inactive: [1] 13% | [2] 7.55% | [3] 23.6% | [4] 17.9% | [5] 23.8% | [6] 7.1%

N=C(N)c1ccc(OCCOc2cccc(N)c2)cc1
inactive: [1] 3.35% | [2] -15.8% | [3] 11.2% | [4] -39% | [5] -5% | [6] 13.5%

Cc1cc(N(CCC#N)CCC#N)ccc1/C=C(\NC(=O)/C=C/c1ccccc1)C(=O)Nc1ccccc1Cl
inactive: [1] 32.3% | [2] 13.8% | [3] 42.1% | [4] 9.7% | [5] 1.2% | [6] 14.9%

O=C(O)c1ccccc1C(=O)Nc1ccc2ccccc2c1
inactive: [1] 15.9% | [2] -4.6% | [3] 5% | [4] 2.6% | [5] 7.55% | [6] 18.9%

Cc1cc(C)nc(NS(=O)(=O)c2ccc(Nc3c4ccccc4nc4c(C(=O)Nc5ccc(S(=O)(=O)Nc6cc(C)on6)cc5)cccc34)cc2)n1
inactive: [1] 28.8% | [2] 17.6% | [3] 32.2% | [4] 31.7% | [5] 11.4% | [6] 38.9%

— PubChem BioAssay (NCI)
